Vaccinia Venus: inhibitors of vaccinia virus (Venus reporter); Vaccinia virus Venus reporter expression, fluorescence; Potency, µM (top dose mostly 36.5 µM), for inactives: at the highest dose activity change, negative = inhibition, actives largely listed as inhibitors; 330,000 compounds, 0.46% hits; AID 720580; calls by dose curve; tested in A549 cells; note: potency is the fitted concentration of half-maximal effect; nearly all actives have a fitted effect of over 30% in size
Lassa entry inh: inhibitors of Lassa virus binding or cell entry; AID 540256; Lassa virus pseudotype entry inhibition, cell reporter; 300,000 compounds, 1.2% hits; Potency, µM (doses to about 37.9 µM), for the others: at the highest dose activity change, negative = inhibition, most hits filed as inhibitors; calls by dose curve; tested in HEK293 cells; note: potency is the fitted concentration of half-maximal effect; nearly all actives have a fitted effect of over 50% in size
FMDV antiviral: foot and mouth disease virus antiviral activity; FMDV antiviral cell-based qHTS; Potency, µM (doses to about 57.9 µM), for the others: at the top dose activity change, negative = inhibition, usual class: inhibitors; 410,000 compounds, 1.2% hits; AID 1159524; calls by dose curve; tested in HEK293T cells; note: read-out not given here; potency is the fitted concentration of half-maximal effect; nearly all actives have a fitted effect of over 45% in size
Vaccinia mCherry: inhibitors of vaccinia virus infection (mCherry reporter signal). Vaccinia virus mCherry reporter infection, fluorescence. Potency, µM (doses to about 36.5 µM), for inactives: top-dose activity change, negative = inhibition, usual class: inhibitors. 310,000 compounds, 0.63% hits; calls by dose curve; tested in A549 cells; note: potency is the fitted concentration of half-maximal effect; nearly all actives have a fitted effect of over 35% in size
HCMV inh: human cytomegalovirus inhibition | HFF cells, HCMV-luciferase reporter, 72 h; stronger effect = lower value | activity change, negative = inhibition, % at 57.5 µM | 410,000 compounds, 4.5% hits | AID 1259415; in the data active = activity change below about -60%; inconclusive = no clear call, values can overlap the other calls; inactive = above about -39%
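Two-dose cell screen: HFF monolayers treated with compounds and infected with luciferase-expressing HCMV at 1 PFU/cell, 72 h at 37C, then lysed for luciferase measurement.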
MARV entry inh: blocks Marburg virus binding to or entry into cells; 300,000 compounds, 1.8% hits; Potency, µM (top dose mostly 37.8 µM), inactives show at the top dose activity change, negative = inhibition, actives largely listed as inhibitors; Marburg virus pseudotyped entry inhibition, cell reporter; calls by dose curve; tested in HEK293 cells; note: potency is the fitted concentration of half-maximal effect
* hit, by the source's call; [ ] = another dose, or the depositor's remark. Shown are actives, neighbours in structure and some others; about 6.5% of the full set was active somewhere. % is set by controls: 0 for no effect and ±100 for the full control effect.

`CC(=O)n1cc(CO)c2ccccc21` gave Vaccinia Venus 1%, FMDV antiviral -15%, Vaccinia mCherry -9% and HCMV inh 15.
`O=C(c1ccoc1)N1CCN(c2cc(-c3ccncc3)nc3cc(-c4cccc(Cl)c4)nn23)CC1` gave Vaccinia Venus -18%, FMDV antiviral inconclusive, Vaccinia mCherry -1% and HCMV inh -14.
Screening COc1ccc(N2CCN(CC(O)COC(c3ccc(F)cc3)c3ccc(F)cc3)CC2)cc1 (configuration not stated) returned FMDV antiviral -19% and HCMV inh -29.
CCOC(=O)c1c(-n2c(C)cc(/C=C3\C(=O)NC(=O)N(C)C3=O)c2C)sc2c1CCCC2 was read as Lassa entry inh inconclusive, FMDV antiviral -9%, HCMV inh -34 and MARV entry inh inconclusive.
`COc1cccc(NS(=O)(=O)c2ccc3[nH]cc(C(=O)N(C)C4CCCCC4)c(=O)c3c2)c1` gave Vaccinia Venus -6%, Lassa entry inh 16%[46.1 µM], FMDV antiviral 20%, Vaccinia mCherry -2% and HCMV inh 37.
Screening Cc1ccc(-c2nnc(N3CCCCC3)c3ccccc23)cc1 returned FMDV antiviral -24% and HCMV inh -61*.
For O=C(NCCN1CCCC1)c1ccc2c(c1)N(Cc1cccc(Cl)c1)C(=O)c1ccccc1S2(=O)=O the results were FMDV antiviral 4% and HCMV inh -77*.
`CC(=O)c1cccc(NC(=O)/C=C/c2ccc([N+](=O)[O-])s2)c1` gave Vaccinia Venus 2%, Lassa entry inh 7.1µM*, FMDV antiviral inconclusive, Vaccinia mCherry -6%, HCMV inh -96* and MARV entry inh inconclusive.
For Cn1nc(C(=O)N2CCN(c3ccccc3F)CC2)c2c1-c1ccccc1SC2 the results were Vaccinia Venus 2%, Lassa entry inh 0%[46.1 µM], FMDV antiviral -13%, Vaccinia mCherry -6%, HCMV inh -24 and MARV entry inh inconclusive.
Screening Cc1ccc(S(=O)(=O)Nc2ccc3c(c2)CC(=O)N([C@H](C)CO)C[C@@H](C)[C@H](CN(C)Cc2ccc(-c4ccccc4)cc2)O3)cc1 returned Vaccinia Venus inconclusive, FMDV antiviral -21% and Vaccinia mCherry inconclusive.
`CC(C)(C)C(=O)Nc1nnc2n1CCS2` gave Vaccinia Venus 16%, Lassa entry inh 17%[46.1 µM], FMDV antiviral -11%, Vaccinia mCherry 20% and HCMV inh -1.
For Cc1ccc(S(=O)(=O)N2CCOCC2)cc1NC(=O)COc1ccc(C(=O)c2ccccc2)cc1 the results were FMDV antiviral 20µM* and HCMV inh 21.
For CCCCCC(=O)Nc1nc(C)c(-c2csc(Nc3cc(Cl)ccc3OC)n2)s1 the results were Vaccinia Venus inconclusive, FMDV antiviral -17%, Vaccinia mCherry inconclusive and HCMV inh -36.
Screening CCOc1ccc(Cl)cc1CSc1n[nH]c(C)n1 returned Vaccinia Venus -13%, Lassa entry inh -4%, FMDV antiviral -17%, Vaccinia mCherry -14%, HCMV inh -72* and MARV entry inh 0%[46.1 µM].
CCN(CC)c1ccc(C(=O)n2cnc3ccccc32)cc1 was read as Vaccinia Venus inconclusive, Lassa entry inh inconclusive, FMDV antiviral -11%, Vaccinia mCherry 14µM*, HCMV inh -3 and MARV entry inh inconclusive.
CC(C(=O)NC1CCCC1)N(C(=O)Cn1nnc(-c2ccc(F)cc2)n1)c1ccccc1F (configuration not stated) was read as Vaccinia Venus -16%, Lassa entry inh inconclusive, FMDV antiviral -29%, Vaccinia mCherry -9%, HCMV inh -27 and MARV entry inh 8.2µM*.
CCCCc1cc(=O)oc2cc(O)ccc12 was read as Vaccinia Venus -10%, Lassa entry inh -11%, FMDV antiviral -11%, Vaccinia mCherry -4%, HCMV inh -104* and MARV entry inh -1%[46.1 µM].
For O=C(Nc1nc(-c2ccc(S(=O)(=O)N3CCCC3)cc2)cs1)c1ccco1 the results were Vaccinia Venus -22%, Lassa entry inh -20%, FMDV antiviral inconclusive, Vaccinia mCherry inconclusive, HCMV inh -65* and MARV entry inh inconclusive.
O=C(Nc1nc2cc3c(cc2s1)OCO3)C1=COCCO1 was read as Vaccinia Venus -26%, Lassa entry inh inconclusive, FMDV antiviral -83%, Vaccinia mCherry inconclusive, HCMV inh -71* and MARV entry inh 0.65µM*.

Screens from PubChem BioAssay.
